Results on ten compounds are retold here after PubChem BioAssay (NCI).

About 83,000 compounds went through this panel and 20% of them were active in at least one assay; those are over-represented in the sample as a whole.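 How to read the values: 0–100, growth inhibition (40 = 60% inhibited); 0, no net growth; -100 to 0, cell death (-40 = 40% of starting cells died; -100 = all dead).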 Activity calls are given as the source filed them. The calls were made as follows: active = growth percent below 10; inactive = the rest.

This experiment relates to IGROV1 ovarian. Briefly: NCI-60 one-dose screen, 48 h (100 = growth as untreated, 0 = no growth, -100 = all killed). The settings on record: 10 µM unless noted.
Take `CC(=O)OC[C@]12CC[C@@H]([C@@H](C)c3nnc(-c4ccncc4)o3)[C@@H]1[C@H]1CC[C@@H]3[C@@]4(C)CC[C@H](OC(C)=O)C(C)(C)[C@@H]4CC[C@@]3(C)[C@]1(C)CC2`: the growth is 100% (inactive).

With `CCN(CC)c1ccc(/C=N/NC(=O)Cc2ccc(Nc3ccnc(C(F)(F)F)c3)cc2)c(O)c1`, the growth was 25.1% (inactive).

As for `Cc1cc2c(cc1C)N(C(=O)CCl)CC(=O)N2`, the growth was 43.1% (inactive).

Turning to `C#CC#CC#CC#CC#CC#CC#CC#CC[C@@H]1OC[C@@H](COC(=O)O[C@@H](C(=O)O[C@H]2C[C@@]3(O)[C@@H](OC(=O)c4ccccc4)[C@@H]4[C@]5(OC(C)=O)CO[C@@H]5C[C@H](O)[C@@]4(C)C(=O)[C@H](OC(C)=O)C(=C2C)C3(C)C)[C@@H](NC(=O)c2ccccc2)c2ccccc2)O1`, the growth was 19.3% (inactive).

As for `CCN1C(=O)N(CC)C2C1NN=c1s/c(=C\c3cnc(C)n3C)c(=O)n12` (stereo not given), the growth was 35.1% (inactive).

`C/C=C(\C)C(=O)N[C@H]1C(O)C[C@]2(C)C3CC[C@@]4(C)C(CC[C@@H]4C(C)N(C)C)C3CCC2C1O` (stereo not given in full): the growth was 66% (inactive).

For the compound `C#Cc1cccc(Nc2nc(C)nc3cc(NC(=O)CCl)ccc23)c1`, the growth is -56.7% (active).

In the case of `CSc1nn2c(-c3ccc4ccccc4c3)ccnc2c1C#N`, the growth was 20.5% (inactive).

Take `CCN(CC)CCCOc1ccc2ncnc(Nc3ccc(Oc4cccc(C(F)(F)F)c4)c(Cl)c3)c2c1`: the growth was -52.6% (active).

As for `O=C1/C(=C\c2ccccn2)c2ccccc2N1c1c(Cl)cccc1Cl`, the growth was 8.25% (active).
